Measured potencies and affinities stand elsewhere. Activity calls are given as the source filed them. The limit is not given here; nearly all actives have IC50 up to about 0.91 µM.
Biological target: Calcium-dependent protein kinase 4 (Plasmodium falciparum (isolate 3D7)) (UniProt Q8IBS5)
Assay: PfCDPK4 kinase inhibitors, biochemical, TCAMS library (AID 1159588)
Details: recombinant PfCDPK4, Kinase-Glo ATP depletion luminescence

Calcium-dependent protein kinase 4 (Plasmodium falciparum (isolate 3D7)), sequence (Q8IBS5 whole entry, looked up): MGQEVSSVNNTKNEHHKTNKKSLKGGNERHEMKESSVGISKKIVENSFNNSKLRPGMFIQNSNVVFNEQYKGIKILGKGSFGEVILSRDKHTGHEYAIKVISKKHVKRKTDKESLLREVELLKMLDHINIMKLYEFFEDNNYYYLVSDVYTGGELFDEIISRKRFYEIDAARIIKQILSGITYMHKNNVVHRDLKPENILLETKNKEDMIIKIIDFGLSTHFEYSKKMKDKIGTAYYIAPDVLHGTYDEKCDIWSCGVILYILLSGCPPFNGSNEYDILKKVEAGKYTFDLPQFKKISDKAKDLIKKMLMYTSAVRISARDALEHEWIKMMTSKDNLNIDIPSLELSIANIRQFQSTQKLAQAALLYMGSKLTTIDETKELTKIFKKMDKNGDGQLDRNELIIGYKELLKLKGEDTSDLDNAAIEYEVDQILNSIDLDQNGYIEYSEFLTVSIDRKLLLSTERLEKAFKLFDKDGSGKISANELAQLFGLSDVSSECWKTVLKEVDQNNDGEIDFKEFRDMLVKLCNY

Structure (SMILES) | outcome
COCCNCc1ccc(-c2ccc(CN(C(=O)NC3CCCCC3)C3CCN(Cc4ccccc4)CC3)cc2)cc1 | inactive
CC[C@H]1CN2CC[C@H]1C[C@H]2[C@H](O)c1cc(Cl)nc2ccc(OC)cc12 | inactive
CC(=O)Nc1ccc2[nH]cc(C3CCN(CC4CCN(C(=O)/C=C/c5ccc(Cl)c(Cl)c5)CC4)CC3)c2c1 | inactive
COc1ccccc1CNCC(O)c1cc(C(F)(F)F)ccc1C(F)(F)F (centres undefined) | inactive
CC(C)CNCc1ccc(-c2ccc(CN(C(=O)NC3CCCCC3)C3CCN(Cc4ccccc4)CC3)cc2)cc1 | inactive
O=C(Nc1cc(C(F)(F)F)cc(C(F)(F)F)c1)N1CCC(CN2CCC(c3c[nH]c4ccccc34)CC2)CC1 | inactive
COc1ccc(OC)c(CNCC(O)c2cc(C(F)(F)F)cc(C(F)(F)F)c2)c1 (centres undefined) | inactive
Cc1[nH]c2ccc(O)cc2c1C1CCN(CC2CCC(NC(=O)/C=C/c3ccc(Cl)c(Cl)c3)CC2)CC1 (centres undefined) | inactive
CC[C@H]1CN2CC[C@H]1C[C@@H]2[C@@H](OC(=O)c1ccc(Cl)cc1)c1ccnc2ccc(OC)cc12 | inactive
CC(=O)Nc1ccc(OCCN(CC(F)(F)F)c2ccc(C#N)cc2C(F)(F)F)cc1 | inactive
COc1ccc(CC(C)NCC(O)c2cccc(Cl)c2F)cc1 (centres undefined) | inactive
CN(c1cc(NC(=O)c2cccs2)ccn1)C1CCN(Cc2ccccc2)CC1 | inactive
Cc1[nH]c2cc(F)ccc2c1C1=CCN(CCCCC2(C)C(=O)Nc3ccccc32)CC1 (centres undefined) | inactive
Cc1cc(C(=O)NC2CCN(CC3(c4ccc(Cl)cc4)CCC3)CC2)on1 | inactive
O=C(c1cc(C(=O)NCc2ccc(Cl)cc2)c(=O)n(Cc2ccc(Cl)cc2)c1)c1cc(Cl)ccc1O | inactive
CCCc1c(C(=O)NC2CCC(CN3CCC(c4c[nH]c5ccccc45)CC3)CC2)cnn1-c1ccccc1 (centres undefined) | inactive
Cc1cc2ccc(CNCCc3ccccc3Br)cc2nc1N | inactive
CSc1ccc(C[C@@H](C)NC[C@H](O)c2cccc(Cl)c2)cc1 | inactive
CC(=O)N(Cc1ccccc1-c1cccc(CNCCc2ccccc2)c1)C1CCN(Cc2ccccc2)CC1 | inactive
CC(Cc1ccc(S(=O)(=O)N(C(C)C)C(C)C)cc1)NCC(O)c1cccc(C(F)(F)F)c1 (centres undefined) | inactive

Structure (SMILES) | outcome
O=C(/C=C/c1ccc(Cl)c(Cl)c1)N1CCC(CN2CCC(c3c[nH]c4ccc(NS(=O)(=O)c5cccs5)cc34)CC2)CC1 | inactive
COc1ccc(CC(C)NCC(O)c2cccc(Cl)c2)cc1C (centres undefined) | inactive
CN1CC=C(c2c[nH]c3ccc(Oc4ccccc4)cc23)CC1 | inactive
CC(Cc1ccc(NC(=O)[C@@H](C)NCCc2cccc(Cl)c2)cc1)NCCc1cccc(Cl)c1 (some centres undefined) | inactive
Cc1csc(NC2=NCCN2)n1 | inactive
O=C(C=Cc1cc([N+](=O)[O-])ccc1Cl)NC1CCC(CN2CCC(c3c[nH]c4ccccc34)CC2)CC1 (centres undefined) | inactive
CC(=O)C1(c2ccccc2)CCN(CCC2(c3ccc(Cl)c(Cl)c3)CN(C(=O)C3CCCC3)CCO2)CC1 (centres undefined) | inactive
S=C(NCCc1ccc(Cl)cc1)NC1CCC(CN2CCC(c3c[nH]c4ccccc34)CC2)CC1 (centres undefined) | inactive
CC(Cc1ccc(SC(C)(C)C)cc1)NCC(O)c1cccc(Cl)c1 (centres undefined) | inactive
CS(=O)(=O)Nc1ccc2[nH]cc(C3CCN(CC4CCN(C(=O)/C=C/c5ccc(Cl)c(Cl)c5)CC4)CC3)c2c1 | inactive
C=C[C@@H]1CN2CC[C@H]1C[C@H]2[C@H](O)c1cc(-c2ccc(Cl)cc2)nc2ccc(OC)cc12 | inactive
OC(CNCc1ccccc1OC(F)F)c1cccc(C(F)(F)F)c1 (centres undefined) | inactive
C#CCN1CCC2=C(C1)c1c(O)cc(C(C)CCCc3ccc(F)cc3)cc1OC2(C)C (centres undefined) | inactive
CC[C@H]1CN2CC[C@H]1C[C@H]2[C@H](O)c1cc(-c2ccc3ccccc3c2)nc2ccc(OC)cc12 | inactive
COc1ccc2[nH]cc(C3=CCN(C[C@H]4C[C@@H]4C(=O)c4ccccc4)CC3)c2n1 | inactive
O=C1Nc2cccc3c2C1(CCCCCN1CC=C(c2c[nH]c4ccccc24)CC1)CCC3 (centres undefined) | inactive
COC(C(=O)OCCC1CCCN1C)(c1ccccc1)c1ccccc1 (centres undefined) | inactive
CC(Cc1ccc(Oc2ccc(Cl)cc2)cc1)NCC(O)c1cccc(Cl)c1 (centres undefined) | inactive
O=C(CCc1ccco1)NC1CCN(CC2(c3ccc(Cl)cc3)CCC2)CC1 | inactive

From PubChem BioAssay
